# From PubChem BioAssay (Tox21)
# Records with an inconclusive call do not appear. The source made the active and inactive calls. The call rests on the fitted dose curve.
# Assay: qHTS assay for small molecule agonists of the p53 signaling pathway - cell viability (AID 651633);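 further: p53RE-bla HCT reporter cells with a stable beta-lactamase p53 reporter; nearly all actives have a fitted effect of over 30% in size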
# Settings: p53RE-bla HCT-116 viability, ATP luminescence, 16 h; series mostly up to 83.3 µM
# Source text: National Center for Advancing Translational Sciences [NCATS]
# NIH Chemical Genomics Center [NCGC]
# U.S. Environmental Protection Agency [EPA]
# National Institutes of Environmental Health Sciences [NIEHS]
# National Toxicology Program [NTP]
# U.S. Food and Drug Administration [FDA]
# p53, a tumor suppressor protein, is activated following cellular insult, including DNA damage and other cellular stresses. The activation of p53 regulates cell fate by inducing DNA repair, cell cycle arrest, apoptosis, or cellular senescence. The activation of p53, therefore, is a good indicator of DNA damage and other cellular stresses. […] The activation of the reporter gene under culture conditions can be detected by fluorescence intensity. This cell line was used to screen the Tox21 compound library in a 1536-well plate format and to identify agonists that activate the p53 signaling pathway.
# Tox21 Assay Protocol Summary:
# The p53RE-bla cells were dispensed at 4,000 cells/5 ul/well in 1536-well black wall/clear bottom plates using a Multidrop dispenser. After the assay plates were incubated at a 37 C/5% CO2 incubator for 5 hours, 23 nL of compounds dissolved in DMSO, positive controls or DMSO only was transferred to the assay plate by a pin tool. The plates were incubated at 37 C for 16 hours. After 1 uL of LiveBLAzerTM B/G FRET substrate was added using a Flying Reagent Dispenser, the plates were incubated at room temperature for 2 hours, and fluorescence intensity was measured by an Envision plate reader.
# For cell viability readout that measures cytotoxicity, 4 ul/well of CellTiter-Glo reagent was added into the assay plates using a Flying Reagent Dispenser. After 30 min incubation at room temperature, the luminescence intensity in the plates was measured using a ViewLux plate reader.
# On the % scale 0 is the no-effect control and ±100 the full control effect.
Structure (SMILES),outcome,"activity change, negative = cytotoxicity"
CCCCC(CC)COC(=O)c1ccccc1O (stereo not given),inactive,
O=C1OC(=O)C2CCCCC12 (stereo not given),inactive,
COc1ccccc1OCC(O)CN1CCN(CC(=O)Nc2c(C)cccc2C)CC1 (stereo not given),inactive,
CCN1CCC[C@H]1CNC(=O)c1cc(S(N)(=O)=O)ccc1OC,inactive,
CCC(C)S (stereo not given),,-9.49% [at 3.63 µM] (inactive)
CN1CCC(=C2c3ccccc3CC(=O)c3sccc32)CC1,inactive,
N=C(N)c1ccc2cc(OC(=O)c3ccc(N=C(N)N)cc3)ccc2c1,inactive,
O=c1cc(CO)occ1O,inactive,
COC(=O)c1cc(C(=O)OC)cc(S(=O)(=O)O)c1,inactive,
Nc1nc2c(ncn2COC(CO)CO)c(=O)[nH]1,inactive,
O=c1[nH]c(=O)n([C@H]2C[C@H](O)[C@@H](CO)O2)cc1I,inactive,
COc1cc(C(=O)N2CCCCCCC2)cc(OC)c1OC,inactive,
O=Cc1cccc([N+](=O)[O-])c1,inactive,
O=S(O)CO,inactive,
O=[N+]([O-])c1ccc(F)cc1F,inactive,
Cc1ccc(=O)n(-c2ccccc2)c1,inactive,
CC1(C)C(O)C(C)(C)C1O (stereo not given),inactive,
CCCCC/C=C\CCC=O,inactive,
NS(=O)(=O)c1cc2c(cc1Cl)NC(C1CC3C=CC1C3)NS2(=O)=O (stereo not given),inactive,
Cc1cccn2c(=O)c(-c3nnn[nH]3)cnc12,inactive,

Structure (SMILES),outcome,"activity change, negative = cytotoxicity"
CC[N+](C)(C)c1cccc(O)c1,inactive,
Cc1c(O)cccc1O,inactive,
C=COCC1CCC(CO)CC1 (stereo not given),inactive,
CCCCCCCCCCCCCCCCC,inactive,
CC(C)(c1ccc(O)cc1)c1ccc(O)cc1,inactive,
CCCCCCCCCCCC,inactive,
CC(C)CCCC(C)N (stereo not given),inactive,
CCc1ccc(O)c(OC)c1,inactive,
CCN(CC)CCOCCOC(=O)C1(c2ccccc2)CCCC1,inactive,
Cn1c(N)c(N=O)c(=O)n(C)c1=O,inactive,
NCCc1cnc[nH]1,inactive,
CCCCOCCOCCOCCCC,inactive,
O=C[C@H](O)[C@@H](O)[C@H](O)[C@H](O)CO,inactive,
CC(C)OC(=O)c1ccccc1,inactive,
NC(=O)c1ccc(N)cc1,inactive,
CC/C=C\CC/C=C/CO,inactive,
CC(=O)CC(C)C,inactive,
CCc1nccnc1CC,inactive,
Nc1c2c(nc3ccccc13)CCCC2O (stereo not given),inactive,
Cc1c(NC(C)C)c(=O)n(-c2ccccc2)n1C,inactive,
